Compound activity from PubChem.
This excerpt belongs to a sample that is enriched for hits.
RMI-FANCM inh – inhibitors of human RMI core complex binding to FANCM MM2. Fluorescence polarization, RMI core complex with F-MM2 peptide; hits give low values. FP signal (polarization) at 33 µM. 70,000 compounds, 0.58% hits; in the data active = FP signal below about 40
* marks the source's active call; other numbers are inactive results.

SMILES | RMI-FANCM inh
O=C(NCCc1c[nH]c2ccccc12)C(=O)NCc1cccs1 | 62
Cc1cc(NC(=O)c2ccnn2C)n(-c2nc3c(F)cccc3s2)n1 | 64
O=C(O)c1cc(O)c2c(c1)C(=O)c1cc(O)cc(O)c1C2=O | 57
Cc1ccc(-c2csc(NC(=O)c3nc4ccccc4s3)n2)cc1 | 130
CC(=O)Nc1ccc2nc(Nc3nc4c(F)cc(F)cc4s3)sc2c1 | 106
O=C(CSc1ccc(Cl)cc1)N1CCN(c2nc3c(F)cccc3s2)CC1 | 91
CCc1ccccc1NC(=O)c1c(N)c(C(=O)c2cccc([N+](=O)[O-])c2)n2ccccc12 | 52
O=C(CCc1ccc(O)cc1)N/N=C\c1cc(Cl)cc(Cl)c1O | 37*
CC(=O)c1cccc(NC(=O)CCc2csc(NC(=O)c3ccc[nH]c3=O)n2)c1 | 67
O=C(CSc1nc(SCC(=O)c2ccccc2)c2c3c(sc2n1)CCC3)c1ccccc1 | 79
Oc1c(Cl)cc(Cl)cc1C=Nc1ccc2n[nH]nc2c1 | 25*
Cc1cc(Nc2ccc(S(=O)(=O)Nc3nccs3)cc2)c2ccc(C(F)(F)F)cc2n1 | 60
CSc1scc2c1C(=O)/C(=C/N(C)C)CC2 | 33*
O=C(Nc1ccccc1)c1csc(-c2ccccc2)n1 | 66
